Laboratory results reported in PubChem BioAssay (EPA / NIEHS).
Calls of active or inactive are those of the source. The calls were made as follows: active = hit-call score of the fitted dose curve at least 0.9, where 1 is the maximum; inactive = score below 0.9.

How the values were obtained:
[1] = read-out: Human Leukocyte Antigen - DR isotype (HLADR), HLA-DRA (gene 3122); assay: BSK_BE3C_HLADR: BioMAP Diversity Plus: BE3C Assay for Human Leukocyte Antigen - DR isotype (HLADR) Biomarker Activity (AID 2283032); conditions: primary human bronchial epithelial cells; actives raise or lower the signal
Procedure, shortened: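 Human primary bronchial epithelial cells (BE3C system) exposed to compound for 24 hours; cell-surface HLA-DR measured by ELISA, fitted bidirectionally relative to DMSO. Total protein by SRB in parallel cultures tracked cytotoxicity.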

[2] = read-out: Vascular cell adhesion molecule 1 (VCAM1), VCAM1 (gene 7412); assay: BSK_4H_VCAM1: BioMAP Diversity Plus: 4H Assay for Vascular cell adhesion molecule 1 (VCAM1) Biomarker Activity (AID 2283033); conditions: primary human endothelial cells (HUVEC); actives raise or lower the signal
Procedure, shortened: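 Primary human umbilical vein endothelial cells, 4H stimulation system, treated for 24 h; cell-surface VCAM-1 quantified by ELISA. Bidirectional fitting against DMSO; cytotoxicity tracked by SRB total-protein staining in parallel cultures.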

[3] = read-out: Interferon-gamma inducible Protein 10 (IP10), CXCL10 (gene 3627); assay: BSK_BE3C_IP10: BioMAP Diversity Plus: BE3C Assay for Interferon-gamma inducible Protein 10 (IP10) Biomarker Activity (AID 2283034); conditions: primary human bronchial epithelial cells; actives raise or lower the signal
Procedure, shortened: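 Primary human bronchial epithelial cells, with IP-10 measured by ELISA 24 hours after chemical dosing. Bidirectional fit against DMSO; cytotoxicity checked by SRB total protein staining in parallel cultures.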

[4] = read-out: Monokine induced gamma interferon (MIG), CXCL9 (gene 4283); assay: BSK_BE3C_MIG: BioMAP Diversity Plus: BE3C Assay for Monokine induced gamma interferon (MIG) Biomarker Activity (AID 2283035); conditions: primary human bronchial epithelial cells; actives raise or lower the signal
Procedure, shortened: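 ELISA read-out of MIG in human lung bronchial epithelial primary cultures, 24 h post-dosing. Bidirectional curve fit vs DMSO baseline.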

[5] = read-out: Transforming growth factor beta 1 (TGFb1), TGFB1 (gene 7040); assay: BSK_BE3C_TGFb1: BioMAP Diversity Plus: BE3C Assay for Transforming growth factor beta 1 (TGFb1) Biomarker Activity (AID 2283036); conditions: primary human bronchial epithelial cells; actives raise or lower the signal
Procedure, shortened: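 Primary human bronchial epithelial cells dosed with chemical; TGF-b1 measured by ELISA 24 h after dosing. Bidirectional curve fitting against DMSO negative control; SRB total-protein staining in parallel cultures gauged cytotoxicity.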

[6] = read-out: Plasminogen activator inhibitor-1 (PAI1), SERPINE1 (gene 5054); assay: BSK_BE3C_PAI1: BioMAP Diversity Plus: BE3C Assay for Plasminogen activator inhibitor-1 (PAI1) Biomarker Activity (AID 2283037); conditions: primary human bronchial epithelial cells; actives raise or lower the signal
Procedure, shortened: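 Primary human bronchial epithelial cells (BE3C system) exposed 24 h; PAI-1 quantified by ELISA. Parallel sulforhodamine B staining of total protein flags cytotoxicity. Bidirectional fit versus DMSO.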

[7] = read-out: urokinase plasminogen activator (uPA), PLAU (gene 5328); assay: BSK_BE3C_uPA: BioMAP Diversity Plus: BE3C Assay for urokinase plasminogen activator (uPA) Biomarker Activity (AID 2283038); conditions: primary human bronchial epithelial cells; actives raise or lower the signal
Procedure, shortened: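 ELISA read-out of uPA in human lung primary bronchial epithelial cultures, 24 h post-dosing. Gain or loss of signal fitted bidirectionally relative to DMSO baseline; cytotoxicity checked in parallel cultures via SRB total protein stain.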

[8] = read-out: Urokinase-type plasminogen activator receptor (uPAR), PLAUR (gene 5329); assay: BSK_BE3C_uPAR: BioMAP Diversity Plus: BE3C Assay for Urokinase-type plasminogen activator receptor (uPAR) Biomarker Activity (AID 2283039); conditions: primary human bronchial epithelial cells; actives raise or lower the signal
Procedure, shortened: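 Primary human bronchial epithelial cells dosed for 24 h; uPAR quantified by ELISA with bidirectional fitting against DMSO. Overt cytotoxicity assessed in parallel cultures by SRB total-protein staining (0.1% SRB, 560 nm).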

[9] = read-out: Interleukin-6 (IL6), IL6 (gene 3569); assay: BSK_CASM3C_IL6: BioMAP Diversity Plus: CASM3C Assay for Interleukin-6 (IL6) Biomarker Activity for (AID 2283040); conditions: primary human coronary artery smooth muscle cells; actives raise or lower the signal
[10] = read-out: Tissue plasminogen activator (tPA), PLAT (gene 5327); assay: BSK_BE3C_tPA: BioMAP Diversity Plus: BE3C Assay for Tissue plasminogen activator (tPA) Biomarker Activity (AID 2283041); conditions: primary human bronchial epithelial cells; actives raise or lower the signal
Procedure, shortened: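 Primary human bronchial epithelial cells in the BE3C system, exposed to compound for 24 h. tPA was quantified by ELISA; DMSO served as baseline, with gain or loss of signal fitted. Cytotoxicity checked in parallel cultures by SRB total-protein staining.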

[11] = read-out: Interleukin-8 (IL8), CXCL8 (gene 3576); assay: BSK_CASM3C_IL8: BioMAP Diversity Plus: CASM3C Assay for Interleukin-8 (IL8) Biomarker Activity (AID 2283042); conditions: primary human coronary artery smooth muscle cells; actives raise or lower the signal;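 also: IL-8 protein level quantified by ELISA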
[12] = read-out: Human Leukocyte Antigen - DR isotype (HLADR), HLA-DRA (gene 3122); assay: BSK_CASM3C_HLADR: BioMAP Diversity Plus: CASM3C Assay for Human Leukocyte Antigen - DR isotype (HLADR) Biomarker Activity (AID 2283043); conditions: primary human coronary artery smooth muscle cells; actives raise or lower the signal;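 also: cell-surface HLA-DR protein level quantified by ELISA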
[13] = read-out: Macrophage colony-stimulating factor (MCSF), CSF1 (gene 1435); assay: BSK_CASM3C_MCSF: BioMAP Diversity Plus: CASM3C Assay for Macrophage colony-stimulating factor (MCSF) Biomarker Activity (AID 2283044); conditions: primary human coronary artery smooth muscle cells; actives raise or lower the signal;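 also: M-CSF protein amount quantified by ELISA after 24 h exposure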
[14] = read-out: Low-density lipoprotein receptor (LDLR), LDLR (gene 3949); assay: BSK_CASM3C_LDLR: BioMAP Diversity Plus: CASM3C Assay for Low-density lipoprotein receptor (LDLR) Biomarker Activity (AID 2283045); conditions: primary human coronary artery smooth muscle cells; actives raise or lower the signal;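 also: LDLR protein level on the cell surface quantified by ELISA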
[15] = read-out: Monocyte Chemoattractant Protein-1 (MCP1), CCL2 (gene 6347); assay: BSK_CASM3C_MCP1: BioMAP Diversity Plus: CASM3C Assay for Monocyte Chemoattractant Protein-1 (MCP1) Biomarker Activity (AID 2283046); conditions: primary human coronary artery smooth muscle cells; actives raise or lower the signal;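 also: MCP-1 level quantified by ELISA 24 h after dosing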
[16] = BSK_CASM3C_Proliferation: Cell Proliferation Assessment in the BioMAP Diversity Plus: CASM3C Assay (AID 2283047); conditions: primary human coronary artery smooth muscle cells;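 also: sulforhodamine B total protein stain as relative cell number at 560 nm; sub-confluent cells exposed 48 h before staining; fitted both ways against DMSO so gain or loss of cell number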
[17] = read-out: Monokine induced gamma interferon (MIG), CXCL9 (gene 4283); assay: BSK_CASM3C_MIG: BioMAP Diversity Plus: CASM3C Assay for Monokine induced gamma interferon (MIG) Biomarker Activity (AID 2283048); conditions: primary human coronary artery smooth muscle cells; actives raise or lower the signal;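 also: MIG protein level measured by ELISA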
[18] = read-out: serum amyloid A (SAA), SAA1 (gene 6288); assay: BSK_CASM3C_SAA: BioMAP Diversity Plus: CASM3C Assay for serum amyloid A (SAA) Biomarker Activity (AID 2283049); conditions: primary human coronary artery smooth muscle cells; actives raise or lower the signal;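 also: SAA protein level quantified by ELISA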
[19] = BSK_CASM3C_SRB: Viability Assessment in the BioMAP Diversity Plus: CASM3C Assay (AID 2283050); conditions: primary human coronary artery smooth muscle cells
[20] = read-out: Thrombomodulin, THBD (gene 7056); assay: BSK_CASM3C_Thrombomodulin: BioMAP Diversity Plus: CASM3C Assay for Thrombomodulin Biomarker Activity (AID 2283051); conditions: primary human coronary artery smooth muscle cells; actives raise or lower the signal;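 also: thrombomodulin protein level measured by ELISA 24 h after dosing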

Measured: AC50

CN1CCC[C@H]1c1cccnc1
inactive: all assays above

Cc1cc(CCN2CCN(c3nsc4ccccc34)CC2)cc2c1NC(=O)CC2(C)C
active: [1] 28.9 µM | [2] 22.3 µM | [3] 30.4 µM | [4] 34.4 µM | [5] 27.2 µM | [6] 32.6 µM | [7] 31.3 µM | [8] 31.2 µM | [10] 25.8 µM | [11] 35.4 µM | [12] 28.5 µM | [13] 36.1 µM | [14] 33.4 µM | [15] 37.1 µM | [16] 29.8 µM | [17] 37.1 µM | [18] 31.5 µM | [19] 36.5 µM | [20] 33.9 µM

CN(C)C=O
inactive: all assays above

CCCCCCCC(=O)O
inactive: all assays above

CCCCOCCO
inactive: all assays above

ClC1=C(Cl)C(Cl)(Cl)C(Cl)=C1Cl
inactive: [20]
active: [1] 6.39 µM | [2] 6.5 µM | [3] 6.61 µM | [4] 10.1 µM | [5] 5.53 µM | [6] 5.25 µM | [7] 7.28 µM | [8] 8.37 µM | [9] 5.48 µM | [10] 6.77 µM | [11] 9.09 µM | [12] 4.27 µM | [13] 6.59 µM | [14] 5.87 µM | [15] 7.68 µM | [16] 2.76 µM | [17] 7.3 µM | [18] 6.33 µM | [19] 7.64 µM

CC(=O)NC1(c2cccc(F)c2)CCN(CC[C@@]2(c3ccc(Cl)c(Cl)c3)CN(c3ccccc3)C(=O)CO2)CC1
inactive: [5] | [11] | [13] | [15] | [17] | [18]
active: [1] 24.5 µM | [2] 27.8 µM | [3] 26 µM | [4] 26.9 µM | [6] 16.6 µM | [7] 16.6 µM | [8] 16.6 µM | [9] 8.45 µM | [10] 16.6 µM | [12] 28.2 µM | [14] 4.58 µM | [16] 27.3 µM | [19] 23.8 µM | [20] 26.1 µM

CCCCC(CC)COC(=O)CCCCC(=O)OCc1ccccc1 (configuration not stated)
inactive: all assays above

CCCCCCC(=O)O
inactive: all assays above

CC(C)(C)c1cc(C(C)(C)C)c(O)c(C(C)(C)C)c1
active: [7] 5.06 µM | [14] 11.8 µM | [20] 6.88 µM
inactive: all other assays above

CN1CCN(c2ccccc2/C=C2\SCCN(c3ccc(Cl)c(Cl)c3)C2=O)CC1
active: [1] 25.7 µM | [3] 30.4 µM | [5] 29.3 µM | [6] 33.3 µM | [7] 30.4 µM | [10] 25.7 µM | [14] 2.95 µM | [16] 20 µM | [19] 20 µM
inactive: [2] | [9] | [11] | [12] | [13] | [15] | [17] | [18] | [20]
